Screening data as filed in PubChem BioAssay.
The list is not random: actives were taken first. Their share in the collection is about 3.2%.
Mtb UGM inh – Mtb UDP-galactopyranose mutase inhibition. P9WIQ1. purified UGM, fluorescence polarization probe displacement. inhibition, % at 10 µM. 0.06% of 320,000 active. AID 504406; in the data active = inhibition above about 10%, passing the limit was not always enough
Rv3671c protease – inhibits the M. tuberculosis serine protease Rv3671c. inhibition, % at 5.96 µM. 0.048% of 320,000 active. AID 2606; in the data active = inhibition above about 38%;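 also: extracellular domain of Rv3671c used as enzyme; 0% = enzyme with DMSO and 100% = no enzyme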
Target sequence (P9WHR9 whole entry, looked up, the tested form may be a part): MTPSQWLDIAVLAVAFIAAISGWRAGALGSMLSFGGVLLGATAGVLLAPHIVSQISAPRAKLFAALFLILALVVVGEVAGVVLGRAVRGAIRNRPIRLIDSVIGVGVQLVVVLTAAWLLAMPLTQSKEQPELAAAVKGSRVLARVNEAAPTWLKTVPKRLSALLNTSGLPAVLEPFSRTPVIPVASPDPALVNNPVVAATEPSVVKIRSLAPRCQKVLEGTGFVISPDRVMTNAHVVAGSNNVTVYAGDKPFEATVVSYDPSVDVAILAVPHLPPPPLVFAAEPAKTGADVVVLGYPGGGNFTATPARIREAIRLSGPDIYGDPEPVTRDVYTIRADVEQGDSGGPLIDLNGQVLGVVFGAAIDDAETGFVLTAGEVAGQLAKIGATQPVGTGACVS
GDH-TPI counter-1 – GDH-TPI coupled enzyme inhibition counter-screen; inhibition, % at 4.8 µM; 1.2% of 360,000 active; GDH-TPI coupled enzyme counterscreen, NADH absorbance; in the data active = inhibition above about 30%;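 also: 0% = DMSO wells and 100% = wells lacking the enzyme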
SSB-PriA inh – K. pneumoniae PriA-SSBct interaction inhibition; inhibition, % at 33 µM; AlphaScreen SSBct-PriA binding, biotinylated peptide; 0.6% of 430,000 active; in the data active = inhibition mostly above about 37%, no sharp cut-off; inactive = mostly below about 20%;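 also: plate controls were negative control peptide for no effect and reference peptide for full effect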
Mtb bLac sens – beta-lactam sensitization of Mtb H37Rv | inhibition, % at 25 µM | 0.27% of 330,000 active | M. tuberculosis H37Rv growth with meropenem, percent inhibition; call rule not given here;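 also: growth measured after seven days incubation then overnight dye step; 0% = bacteria only wells and 100% = bacteria with antibiotic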
FBA Mtb inh – inhibitors of M. tuberculosis fructose-bisphosphate aldolase; AID 588726; purified M. tuberculosis FBA, fluorescence read-out; P9WQA3; 2.3% of 360,000 active; inhibition, % at 1 µM;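 also: 0% = vehicle and 100% = reference inhibitor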
Target sequence (P9WQA3 whole entry, looked up): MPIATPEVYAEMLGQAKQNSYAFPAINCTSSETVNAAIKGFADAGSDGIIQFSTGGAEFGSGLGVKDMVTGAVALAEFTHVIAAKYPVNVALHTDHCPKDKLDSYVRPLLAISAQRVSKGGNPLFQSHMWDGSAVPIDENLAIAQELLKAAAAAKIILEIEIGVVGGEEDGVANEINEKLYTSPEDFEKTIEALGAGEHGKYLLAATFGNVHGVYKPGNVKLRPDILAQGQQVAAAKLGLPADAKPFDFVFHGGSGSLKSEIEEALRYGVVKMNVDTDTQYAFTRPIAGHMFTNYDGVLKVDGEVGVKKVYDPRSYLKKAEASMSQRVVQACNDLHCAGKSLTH
Mtb FBA inh conf – confirmation of M. tuberculosis fructose-bisphosphate aldolase inhibitors. inhibition, % at 1 µM. purified M. tuberculosis FBA, fluorescence read-out. 78% of 5,600 active. shares compounds with FBA Mtb inh;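 also: 0% = vehicle wells and 100% = reference inhibitor wells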
GDH-TPI counter-2 – counter-screen for M. tuberculosis FBA inhibitors: GDH-TPI coupled enzyme inhibition | shares compounds with FBA Mtb inh | GDH-TPI coupled enzyme counterscreen, fluorescence | inhibition, % at 1 µM | 81% of 5,600 active; in the data active = inhibition above about 10%
The depositor's hits bear a star; nt = not tested or not shown; + = active, no number. Rule as the data show it, unless noted: active = inhibition above about 27%; inactive = the rest.

SMILES | Mtb UGM inh | Rv3671c protease | GDH-TPI counter-1 | SSB-PriA inh | Mtb bLac sens | FBA Mtb inh | Mtb FBA inh conf | GDH-TPI counter-2
Cc1ccnc(Nc2ccc(NCCNC(=O)c3c(F)cccc3Cl)nn2)c1 | nt | nt | nt | 6.0 | nt | nt | nt | nt
O=C(c1cc(-c2cccs2)nc2ccccc12)N1CCN(c2ccccc2)CC1 | -1.4 | 7.3 | 6.0 | 5.8 | 24.3 | 3.5 | nt | nt
Oc1ccccc1C1=NN(c2ccccc2)C(c2ccc(F)cc2)C1 (stereo not drawn) | 2.5 | nt | 0.7 | -37.6 | -4.5 | 1.4 | nt | nt
COc1ccccc1-c1ccc(N2CCN(S(=O)(=O)c3cccc(Cl)c3)CC2)nn1 | nt | nt | nt | -10.0 | nt | nt | nt | nt
CC(OC(=O)c1ccc(S(=O)(=O)N2CCCCC2)cc1)C(=O)Nc1ccc(C(N)=O)cc1 (stereo not drawn) | nt | -5.0 | -3.5 | 0.4 | 3.6 | -0.2 | nt | nt
CC(=O)c1cccc(NC(=O)CN2CCC(c3nc(-c4ccc(C)cc4)no3)CC2)c1 | nt | nt | nt | -42.0 | nt | nt | nt | nt
CN(C)C(=O)COc1ccc2c3c(c(=O)oc2c1)CCCC3 | 1.2 | 2.1 | 14.7 | -12.4 | 1.4 | 61.5* | 107.3* | 83.5*
CCc1cc(=O)oc2cc(C)cc(OCC(=O)NCCCn3ccnc3)c12 | 0.9 | 2.3 | 3.5 | -8.8 | 2.7 | 60.8* | + | +
CC1CC(C)CN(S(=O)(=O)c2ccc(C(=O)Nc3sccc3C#N)cc2)C1 (stereo not drawn) | nt | nt | nt | 2.0 | nt | nt | nt | nt
COC(=O)[C@H](Cc1ccccc1)NC(=O)NC(C)CCc1ccccc1 (stereo partly drawn) | 2.5 | -8.7 | 2.9 | -19.2 | -1.3 | 76.8* | + | +
Cc1c(C)c2ccc(OCC(=O)N3C[C@H]4C[C@@H](C3)c3cccc(=O)n3C4)c(C)c2oc1=O | 3.6 | 0.8 | 13.7 | nt | -4.3 | 33.7* | 68.0* | 39.9*
COCCNC(=O)C1(C)Cc2c(-c3ccc4c(c3)OCO4)ccnc2O1 (stereo not drawn) | nt | nt | 5.4 | nt | nt | 95.6* | 71.3* | 51.2*
CC(C)(C)NC(=O)Nc1ccc2nccnc2c1 | 0.6 | 6.1 | 11.5 | 5.1 | -2.1 | 60.7* | -0.2 | -5.0
CCC(=O)NCCCNc1nc2c(C)cccc2cc1C#N | 1.7 | 3.1 | -3.2 | 7.9 | -10.8 | 37.7* | 142.3* | 102.3*
Cc1cccc(NC(=O)CCC(=O)NN=Cc2ccco2)c1 | nt | nt | nt | -3.2 | nt | nt | nt | nt
O=C(NCc1ccsc1)C1(c2ccccc2)CCOCC1 | nt | nt | nt | 4.0 | nt | nt | nt | nt
CCN1CCN(C(=O)c2ccc3nc(-c4ccccc4)c(-c4ccccc4)nc3c2)CC1 | -1.3 | 0.5 | 24.6 | 12.8 | -0.5 | 44.1* | 128.8* | 91.0*
CC(Oc1ccc2c3c(c(=O)oc2c1)CCCC3)C(=O)NCc1cccnc1 (stereo not drawn) | -0.8 | -11.4 | 11.3 | -3.0 | 1.3 | 71.1* | + | 155.5*
O=C(COc1ccc2c3c(c(=O)oc2c1)CCC3)N1CCN(c2ccccc2)CC1 | -5.5 | 4.8 | 9.6 | 7.9 | -8.1 | 9.0 | nt | nt
O=C(CSc1nccn1-c1ccccc1)Nc1ccc2c(c1)OCO2 | 0.5 | 9.2 | 8.7 | 25.6 | -5.8 | 2.7 | nt | nt
Cc1cc2cc(CNS(=O)(=O)c3ccc4ccccc4c3)ccc2n1C | 0.1 | -5.0 | 13.5 | 28.4 | -6.9 | 1.0 | nt | nt
CCOC(=O)c1c(-c2ccccc2Cl)cn2ccccc12 | -0.7 | 2.3 | 12.4 | -1.7 | -2.3 | 61.2* | 73.7* | 68.0*
Cc1ccc(-c2cc(C(=O)N3CCN(c4ccccc4O)CC3)c3ccccc3n2)o1 | 0.7 | 2.1 | 7.3 | 12.4 | 76.7 | 38.1* | 106.4* | 103.4*
O=c1cc(CSc2ncccn2)occ1O | nt | nt | nt | 8.0 | nt | nt | nt | nt
COc1ccc(C(=O)NCCNc2nc3c(C)cccc3cc2C#N)cc1OC | 1.0 | 2.9 | -15.4 | 9.4 | -2.8 | 29.0* | + | +
SMILES | Mtb UGM inh | Rv3671c protease | GDH-TPI counter-1 | SSB-PriA inh | Mtb bLac sens | FBA Mtb inh | Mtb FBA inh conf | GDH-TPI counter-2
COc1cc2nc(N3CCN(C(=O)[C@H]4COc5ccccc5O4)CC3)nc(N)c2cc1OC | 0.7 | -1.9 | 2.6 | -0.5 | 5.5 | 81.8* | 62.6* | 38.3*
OCCCNc1ncnc2sc3c(c12)CCN(Cc1ccccc1)C3 | 0.6 | 5.6 | 10.9 | -7.3 | -0.9 | 71.8* | 76.2* | 61.9*
CCOC(=O)c1cc2c3ccccc3n(CC)c2nc1N | -1.1 | -0.3 | 15.4 | -7.5 | 5.3 | 36.5* | + | +
COc1ccc(-n2c(=O)[nH]c3c(C(N)=O)nc(-c4cccc(Br)c4)nc32)cc1OC | nt | nt | nt | -2.0 | nt | nt | nt | nt
Cn1c2ccccc2c(=O)c2ccc(NCc3ccc4c(c3)OCO4)cc21 | nt | nt | 14.6 | -6.7 | nt | 87.6* | 174.9* | 110.0*
CCN1C(=O)c2cccc3c(NC(=O)/C=C/c4ccc([N+](=O)[O-])s4)ccc1c23 | nt | nt | nt | 0.0 | nt | nt | nt | nt
CS(=O)(=O)c1ccc(NC(=O)C2CCN(S(C)(=O)=O)CC2)cc1 | nt | nt | nt | -6.0 | nt | nt | nt | nt
NS(=O)(=O)c1ccc(CCNC(=O)c2cc(-c3cccs3)nc3ccccc23)cc1 | nt | nt | 9.9 | 0.0 | nt | 98.9* | + | +
CCON=C(C)c1c(O)cc(C(C)C)n(-c2ccccc2)c1=O | nt | nt | nt | 4.7 | nt | nt | nt | nt
NC(=O)c1sc2nc(-c3ccco3)ccc2c1N | -0.2 | 6.0 | 10.3 | -8.9 | -1.2 | 52.5* | + | +
O=C(CCCSc1ccccc1)Nc1nc2ccc(Cl)cc2s1 | nt | nt | nt | -6.0 | nt | nt | nt | nt
O=C(O)c1cccc(-c2ccccc2)c1 | nt | nt | nt | -2.0 | nt | nt | nt | nt
COc1ccc2oc(=O)c(S(=O)(=O)N3CCCC(C)C3)cc2c1 (stereo not drawn) | nt | nt | nt | -7.0 | nt | nt | nt | nt
CCC(C)NC(=O)c1c(N)n(CCCOC)c2nc3ccccc3nc12 (stereo not drawn) | -1.5 | -32.3 | 4.4 | -13.8 | 21.9 | 93.8* | + | +
Cc1cc(C(=O)O)cc(Br)c1N | -3.7 | 5.5 | -5.5 | -4.5 | -1.4 | -3.0 | nt | nt
Cc1ccc2nc(NCCO)nc(-c3ccccc3)c2c1 | -0.7 | 3.5 | 0.0 | -24.2 | 1.7 | 37.5* | 73.4* | 48.3*
COc1ccc(-c2oc3ncnc(NCCCN4CCOCC4)c3c2-c2ccc(OC)cc2)cc1 | 1.8 | -1.5 | 14.4 | 16.5 | 97.4 | 108.2* | + | +
O=S(=O)(NCCC1=CCCCC1)c1cccc2cnccc12 | nt | nt | nt | 3.0 | nt | nt | nt | nt
